Our source for the Potency, max response and outcome values is PubChem BioAssay (NCATS).

Several values for one entry are separate records, joined by “and”; a condition that tells them apart may be missing. Equal entries are not always repeated. A number with no mark means an inactive call. Results filed as inconclusive are left out. Activity calls are given as the source filed them. Unless noted, calls come from the whole dose curve; as a rule, active = well fitted curve in the direction sought with a large enough effect; inconclusive = small, poorly fitted or top-dose-only effect, or another doubt; inactive = no such curve, though single readings can be large; an effect the other way counts as inactive or inconclusive.

Experiment [1] is described as follows: qHTS assay for small molecule agonists of the antioxidant response element (ARE) signaling pathway measured by Nrf2-dependant transcriptional activity (AID 720636; active = well fitted curve in the direction sought with a large enough effect in the repeat runs; an effect the other way counts as inactive or inconclusive;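 note: HepG2 cells with an ARE-driven luciferase reporter; % of control where 0% means no effect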). A digest of the protocol:
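Attachment 6 hr at 37 C, then compound versus DMSO vehicle for 16 hr in ARE-luc HepG2 cells (1% dialyzed FBS); luminescence recorded 30 min after ONE-Glo addition at room temperature.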

Experiment [2] can be described thus: qHTS assay for small molecule antagonists of the retinoid-related orphan receptor gamma (ROR-gamma) signaling pathway - cell viability counter screen (AID 720652; active = well fitted curve in the direction sought with a large enough effect in the repeat runs; an effect the other way counts as inactive or inconclusive;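 note: compound exposure lasted 16 hr before ATP read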; note: potency is the fitted concentration of half-maximal effect). A digest of the protocol: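 CHO cells carrying TET-inducible ROR and RORE-luciferase reporter, plated 5 hr, then dosed with compound plus doxycycline. After 16 hr at 37 C, viability read as intracellular ATP by CellTiter-Glo luminescence.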

The nature of experiment [3]: qHTS assay for small molecule agonists of the antioxidant response element (ARE) signaling pathway measured by Nrf2-dependant transcriptional activity - cell viability counter screen (AID 720653; active = well fitted curve in the direction sought with a large enough effect in the repeat runs; an effect the other way counts as inactive or inconclusive; note: potency is the fitted concentration of half-maximal effect; for max response: % is set by controls: 0 for no effect and ±100 for the full control effect). As to conditions: ARE-bla HepG2 viability, CellTiter-Glo ATP luminescence, 16 h; max response: hits give low values. A digest of the protocol:
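ARE-bla HepG2 cells treated with compounds for 16 h at 37C; this counter screen measures viability as intracellular ATP by CellTiter-Glo luminescence after 30 min at room temperature.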
(In general: In qHTS, concentration-response curves come from the screen itself.)

Experiment [4] is described as follows: qHTS Assay for Identifying Gametocytocidal Compounds (AID 743244).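 Note: % is set by controls: 0 for no effect and ±100 for the full control effect; actives lower the fluorescent signal which means gametocytes are killed.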 As to conditions: P. falciparum 3D7 stage III-V gametocytes, alamarBlue, 72 h; max response: hits give low values. A digest of the protocol: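 Viability read-out was resazurin reduction (alamarBlue, 24 h) measured at Ex 525/Em 598 nm. Beforehand, late-stage (III-V) 3D7 P. falciparum gametocytes at 20,000 cells/well were incubated with compound 72 h at 37C under 5% CO2.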

A short description of experiment [5]: qHTS assay for cell viability of HEK293 cells (AID 743288). For max response: % is set by controls: 0 for no effect and ±100 for the full control effect. Note: nearly all actives have a fitted effect of over 50% in size. Note: potency is the fitted concentration of half-maximal effect. The conditions noted are these: ATP luminescence (CellTiter-Glo), 18 h; max response: hits give low values. An outline of the steps: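 Total intracellular ATP, measured with a luciferase-coupled reagent, indicates the number of viable HEK293 cells. Exposure to test chemicals lasts 18 h at 37 C in 1,536-well format at 2,000 cells/well.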

Experiment [6] can be described thus: qHTS assay for cell viability of the p53RE-bla HCT-116 cell line (AID 743292). Note: nearly all actives have a fitted effect of over 55% in size. Note: potency is the fitted concentration of half-maximal effect. An outline of the steps: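 Compound-exposed HCT-116 (p53RE-bla) cells, 4,000 per well, were kept 16 h at 37 C following a 5 h preincubation. Cell number was estimated from total ATP by CellTiter-Glo luminescence read after 30 min at room temperature.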
Experiment [7] in a line: qHTS for Activators of Parkin Expression: LOPAC Validation Assay (NLuc Reporter) (AID 720572;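 note: 0% = DMSO and 100% = positive control compound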). An outline of the steps:
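Neuronal cells with a Parkin promoter-driven FLuc/NLuc coincidence reporter were treated 24 h at 37 C in 7-point dose response (LOPAC). NLuc luminescence read after FLuc; signals normalized to DMSO and positive control (100%).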

A short description of experiment [8]: qHTS for Activators of Parkin Expression: LOPAC Validation Assay (FLuc Reporter) (AID 720573;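 note: 0% = DMSO and 100% = positive control compounds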). An outline of the steps:
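FLuc signal from Parkin-promoter coincidence reporter neuronal cells, normalized to DMSO and positive control (100%). Cells (1,500/well) pre-incubated 24 h, then exposed to LOPAC compounds in 7-point dose response for 24 h at 37 C, 5% CO2.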

In experiment [9] the target is T1, Hexokinase-4 (Homo sapiens) + Glucokinase regulatory protein (Homo sapiens) (UniProt P35557+Q14397). In words: qHTS assay for inhibitors of recombinant human GCK-GKRP interaction: Diaphorase-coupled assay (AID 743205). A digest of the protocol:
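A kinetic fluorescence read (Ex 525/Em 590 nm, every minute for 30 minutes) tracked resorufin from a G6PDH-diaphorase coupled GCK reaction. It contained 10 nM GST-GCK, 10 nM FLAG-GKRP, 5 mM glucose, 0.4 mM ATP in Hepes pH 7.6. Normalized to with/without-enzyme DMSO controls.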

Experiment [10] deals with T1, Hexokinase-4 (Homo sapiens) + Glucokinase regulatory protein (Homo sapiens). In words: qHTS assay for inhibitors of recombinant human GCK-GKRP interaction: ADP-Glo assay (AID 743206).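 Note: plate controls were DMSO plus enzyme for no effect and no enzyme for full effect.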 An outline of the steps: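 GST-GCK and FLAG-GKRP (15 nM each in the dispensed mix, with 2 uM S6P) react with 0.4 mM ATP and 5 mM glucose (final) in Hepes pH 7.6 for 60 min at room temperature. ADP is measured by ADP-Glo luminescence.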

Experiment [11] has the same target. The experiment in a line: qHTS assay for inhibitors of recombinant human GCK-GKRP interaction: HTRF assay (AID 743207).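 Note: 0% = DMSO with GCK present and -100% = DMSO wells lacking GCK.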 A digest of the protocol:
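After 60 min equilibration at room temperature with anti-FLAG XL665 and anti-GST antibodies, FRET ratio (665/615 nm, excitation 320 nm) was read. Proteins: GST-GCK and FLAG-GKRP, each 5 nM, plus 2 uM S6P, pH 7.1 buffer; GCK-free wells define minimum signal.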

T1 sequence (P35557 whole entry, looked up): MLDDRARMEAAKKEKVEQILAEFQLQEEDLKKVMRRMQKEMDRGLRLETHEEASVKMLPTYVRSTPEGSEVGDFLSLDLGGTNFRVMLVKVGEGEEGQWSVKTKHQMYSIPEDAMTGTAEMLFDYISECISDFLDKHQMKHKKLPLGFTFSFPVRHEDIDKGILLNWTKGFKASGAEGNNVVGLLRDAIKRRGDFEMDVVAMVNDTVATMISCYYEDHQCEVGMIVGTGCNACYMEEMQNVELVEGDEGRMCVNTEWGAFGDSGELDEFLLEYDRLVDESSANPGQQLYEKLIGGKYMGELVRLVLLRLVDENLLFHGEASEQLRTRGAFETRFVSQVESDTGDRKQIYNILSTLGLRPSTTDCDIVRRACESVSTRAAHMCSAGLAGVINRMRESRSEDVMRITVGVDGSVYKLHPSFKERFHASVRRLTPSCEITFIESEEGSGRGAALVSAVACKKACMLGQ
T1 sequence (Q14397 whole entry, looked up): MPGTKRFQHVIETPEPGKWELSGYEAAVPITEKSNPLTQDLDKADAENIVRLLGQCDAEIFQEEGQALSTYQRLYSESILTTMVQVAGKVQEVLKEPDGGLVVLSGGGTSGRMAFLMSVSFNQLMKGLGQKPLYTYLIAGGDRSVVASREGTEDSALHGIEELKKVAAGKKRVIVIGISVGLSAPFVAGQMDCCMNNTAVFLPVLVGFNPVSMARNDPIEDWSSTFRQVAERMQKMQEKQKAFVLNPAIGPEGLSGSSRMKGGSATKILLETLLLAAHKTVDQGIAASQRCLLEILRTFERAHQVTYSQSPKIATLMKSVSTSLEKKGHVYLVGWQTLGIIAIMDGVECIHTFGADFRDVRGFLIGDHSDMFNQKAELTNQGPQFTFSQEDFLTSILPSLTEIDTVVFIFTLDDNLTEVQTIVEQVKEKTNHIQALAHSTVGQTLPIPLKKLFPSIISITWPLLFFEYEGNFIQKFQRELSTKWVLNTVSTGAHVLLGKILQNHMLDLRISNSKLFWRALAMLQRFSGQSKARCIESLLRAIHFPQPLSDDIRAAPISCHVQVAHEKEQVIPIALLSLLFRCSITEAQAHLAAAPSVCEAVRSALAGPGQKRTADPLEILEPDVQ

On to `c1ccc2sc(SSc3nc4ccccc4s3)nc2c1`, for which the Potency result in experiment [1], in [2] and in [6] was “inactive” in each case. In addition, the max response in experiment [3] is -3.31% and 10.5%; in experiment [4], 10.7%; in experiment [5], -16% and 1.48%.

Turning to `O=C1CN(/N=C/c2ccc([N+](=O)[O-])o2)C(=O)N1`, the Potency result in experiment [1] and in [6] was “inactive” each time. Besides, the max response in [4] was 3.97%.

With `COc1cc(C(O)CO)ccc1OS(=O)(=O)O` (centres undefined), the Potency result in experiment [7], in [8], in experiment [10] and in experiment [11] was “inactive” in each case. The result in experiment [9] was inactive. Also, the max response in experiment [4] was 2.33%.

For `C=CCCCCCCCCC(=O)O`, the Potency result in experiment [1] and in [6] was “inactive” each time. Also, the max response in experiment [3] was 1.06%; in experiment [4] it was 8%; in [5] it was -1.32%.

For `O=C(O)c1cc(=O)c2c(Cl)cc(Cl)cc2[nH]1`, the Potency result in [7], in experiment [8], in experiment [10] and in [11] was “inactive” each time. Moreover, the result in experiment [9] was inactive. The max response in experiment [4] is 14.4%.

Consider `CCCOC(=O)c1ccc(O)cc1`, for which the Potency result in [1], in experiment [2] and in experiment [6] was “inactive” in each case. Also, the max response in experiment [3] is -5.7% and -1.43% and -2.37%; in experiment [4] it was -1.64% and -4.63%; in [5] it was -5.57% and 0.165% and 2.13%.

As to `Nc1ccc(O)c([N+](=O)[O-])c1`, the Potency result in experiment [2] and in experiment [6] was “inactive” in each case. In addition, the max response in experiment [3] is -1.19% and -1.35%; in [4], -7.22%; in [5], -18.2% and -13.9%.

Turning to `CC1(C)S[C@@H]2[C@H](NC(=O)[C@H](N)c3ccccc3)C(=O)N2[C@H]1C(=O)O`, the Potency result in [1] and in experiment [6] was “inactive” throughout. For the same compound, the max response is -0.498% in [3], 0.735% in experiment [4] and 1.44% in [5].

As for `O=C(OCc1ccccc1)c1ccccc1`, the Potency entry in [1] and in experiment [6] was “inactive” each time. Besides, the max response was -0.23% in [3], -5.44% in experiment [4] and -7.64% in experiment [5].

Regarding `O=C(O)c1cc(O)c(O)c(O)c1`, the Potency entry in [1], in [2] and in experiment [6] was “inactive” each time. The max response was -28.5% in experiment [3] and -7.89% in experiment [5].

With `CN(C)c1ccc(C(=C2C=CC(=[N+](C)C)C=C2)c2ccccc2)cc1`, the Potency result in experiment [1] is “inactive”. The Potency is 2.37 µM (active) in [2], 6.31 µM (active) in [3], 3.55 µM (active) in experiment [5] and 3.98 µM (active) in experiment [6].

`Nc1nc2ccc([N+](=O)[O-])cc2s1`: the Potency entry in [1], in experiment [2] and in experiment [6] was “inactive” each time. The results for the max response in experiment [3], in experiment [4] and in experiment [5] were -4.37%, 8.79% and 6.78%, respectively.

With `CCCCCCCCCCCCCCCCCC(=O)O`, the Potency result in experiment [1], in experiment [2] and in experiment [6] was “inactive” throughout. Besides, the max response in experiment [3] was -2.11% and 6.03% and 17.1%; in [4] it was -10.4%; in experiment [5], -8.42% and -6.66% and -3.76%.
